Our source for the z-score values is PubChem BioAssay AID1347423 (Functional Genomics Laboratory (NCATS/FGL), 2020).

The whole screen tested about 52,000 sequences, of which about 210 (0.4%) were called active. Shown is part of a subset that was picked to be rich in actives. Unmarked numbers belong to inactive results.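 Rule for the calls: active = gene whose silencing raises cell survival under the drug, median off-target-corrected z-score across its silencing RNAs 2 or more; inactive = the rest.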

A short description of this assay: Resistance to Poly (ADP-Ribose) Polymerase inhibitor: Gene Identification via Genome-wide siRNA Screen. As to conditions: mouse BRCA2 R2336H ES cells, olaparib, CellTiter-Glo viability; active compounds read high. Summed up:
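Mouse BRCA2 R2336H ES cells were reverse-transfected with siRNA (20 nM final), treated at 48 h with 500 nM olaparib, and read by CellTiter-Glo after 72 h. Scores: MAD-based z per siRNA, median per gene, seed off-target correction.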
A general note: Cellular ATP, detected with luciferase, serves as a proxy for viable cell number.
As to GCUGUCUGAUUCUGAGGUGTT against Slc6a1, the z-score is -0.947.
In the case of GGAUUUCGACAAUAUGAAGTT against Chrnb2 it was 2.24 (active).
The value for “GGCCAUCGAACUCAAUCUCTT against 2810002D13Rik” was 0.717.
With CCUGAAAAAAUUUAUCGCCTT against Rnf3, the z-score was -0.169.
As to “GGAAAUCACCAGAGCUGAUTT against Atp6v0a2”, the z-score was 1.56.
The value for GGGAUUUAACAACAUGUAATT against Slc20a1 was 2.29 (active).
In the case of CCAUCAAGAGGUAUAAUCUTT against A930017E24Rik it was -2.24; in that of GGAGAAACUUCAACUCUUATT against Resp18, 0.73; in that of “GGAAAUGUGACCACAAAGATT against Tas2r120”, -0.347.
Turning to GGACAUAAAAAUACGCCAGTT against Hsf1, the z-score was 3.22.
The value for “GGAGUUUGAGACACUCUGCTT against Apg4d” was 0.266; that for “GGCUCAUCAAAGGAAGAAATT against Araf1” was 1.44 (active); that for GCUUAACCGUUUUUUCAAATT against Tgif was 0.555.
As to GGAGAUUGAUGAGCAUGCCTT against Rab40b, the z-score is 0.456.
In the case of GGACAGAGUUCGAUCGACUTT against BC021523 it was -0.107.
The value for “GGGAAAAAUAUCAGUUAUGTT against Khdrbs1” was 1.08 (active); that for “CGGACAUUGUUCUGUUUUCTT against Por” was 1.14; that for GGUUUUUUACACAACAUGCTT against 1110067D22Rik was 0.0564.
Regarding GGAUAUUCUUCCAGUCUUUTT against MGC118154, the z-score is -1.48.
In the case of GGCGAUCUAUCACACUGUGTT against Chst7, the z-score is 1.39.
CCCAGAGGUUCCCGUCAAUTT against Hmgb3: the z-score is 1.9 (active).
The value for CCCAGAACUAUUCAACACUTT against Sema4g was 1.4.
In the case of GAACCUUUUCCGUUUCGAGTT against Cebpb it was 0.245; in that of “GGAGAUGGAGAAGUAGAUUTT against Abcf2”, 0.0903.
The value for GCAAGAGUCUGCUACGACATT against Opn1sw was 0.0796.
Consider CCUCCGUUUGAUGACUCAATT against Tcte3, for which the z-score is 0.671.
The value for CCAUUGCCAACAACUAGAUTT against Ela3b was 2.87 (active); that for “GCAUCUUCGAGGUUUCAAATT against BC006583” was 2.47.
The value for “GGGUGAAAAGCAUUUCUGUTT against MGI:1923902” was 1.38; that for GGAUAAACUUCCAUCUUUCTT against Car14 was 1.27.
In the case of GGGAAGUCACUUUUGUUCCTT against Top2a it was -1.25.
With CCCAUGUUCGAUGGGAAAGTT against Adprt1, the z-score was 0.293 (active).
The value for “GGCCCAUUUUGGUGUGCAUTT against Hyal3” was -0.6; that for CCAAGGGAAGAUUCAAAUUTT against D930031B21Rik was -1.19.
The value for “GGUGGUCUGGUUCAAGGAUTT against Mylk” was -0.558.
Take GGUGAUGUCUCGGUACCCATT against Mvk: the z-score was -0.664.
On to GCUUAAAGAUCGAUCCCGCTT against Slc38a4, for which the z-score was 0.666.
In the case of CCGUAUCCGGCAUUGGAUUTT against Mrps16, the z-score is 0.345.
With GCGAUUUUACGGAUCCGGUTT against Olfr1420, the z-score was -0.612.
In the case of GGUCUAUACCAUCCUAUUGTT against Faim2 it was -1.24; in that of GCCUGUUCCGCCAUUCAUGTT against Fliih, -1.13.
In the case of GGAGAAGAUCGGAUGGCGATT against Itgb5 it was -0.391; in that of GGAGGUCGCUUCCUAUUACTT against Tat, 1.26 (active); in that of GGCAGAGAAAAGGACCUUUTT against 2400002F11Rik, -1.69.
In the case of CCACUUUCGCUUUACCAAUTT against C330011M18Rik it was 0.267; in that of GGUACUCGGUUAUCAUGAATT against Olfr1403, 1.39; in that of GCCAACUCAGUUUUGAAUGTT against 4930404J24Rik, -0.142.
For the sequence GGUCGGAAGAAUCUAAAGGTT against Dmp1, the z-score is 0.0661.
For GGGACACAAUUCUUUGAAATT against G630009D10Rik, the z-score is 0.375.
In the case of “CCUCAGAUUUCAACCAUAGTT against 2700087I09Rik” it was 1.64; in that of GGCCUCCCUACUUGAAGACTT against Crip3, 1.71 (active).
Consider GCUUGGAAGACUGUAAACUTT against 4921521K07Rik, for which the z-score is 0.958.
In the case of GGACUUGUGGCUGAAAACCTT against Slc22a7 it was 0.176; in that of “GCUACGCUAUCCAAAUUCUTT against AF529169”, -0.118.
Take GCUGAACUAUAACUUGAAATT against Stat1: the z-score is 0.735.
The value for GGAUGAUGAGAGAAACAAATT against Jak1 was 2.1 (active); that for GGAGAUGCCCAAUGUUUUCTT against Ehd1 was -0.27; that for GGUUGCAUCACAGCGUAUATT against Plekhe1 was 0.0124.
In the case of GGGUGUAUUCUGCUUUGUATT against 2600013N14Rik it was -1.3; in that of GGAAUUUUAGCGGAUGAUATT against Smarca3, 1.54 (active); in that of GGCAAUUGUUUUUAGAGAGTT against 2610510J17Rik, 0.946.
The value for “GGAAAAGACGGGAGAUUUGTT against Mbldc1” was 0.0178.
On to GGAGUGUGAUCAAGUUCAUTT against Eya4, for which the z-score is 0.648.
In the case of GGAAGAAAACAUGGAAGAATT against Usp47 it was 3.28 (active); in that of GGAUCCAAGCAUUAUAGUGTT against LOC229512, -0.425.
“GCAAUGCGACGUGCUCUAUTT against LOC330863”: the z-score is -0.895.
Turning to “GGCUGAAGCAGUCUGUUGCTT against Rpp14”, the z-score was -0.655.
In the case of CCAGAACUUCCCAUUAAAATT against Alg8 it was -0.0137.
The value for GCACCAUGUCAGGAAGUGUTT against B230315M08Rik was 3.45 (active); that for CGAAGGACAAAAUAUCAGCTT against 4930517G15Rik was -0.16.
For the sequence GGAAAAGAUACGGAAGAUUTT against Acpp, the z-score is 0.216 (active).
On to GCCUACAGAGUCUUAGUUATT against 2400003B06Rik, for which the z-score was 0.0277.
Consider “GCAGAUAUUCUCUGUGCAGTT against Ccnf”, for which the z-score is 2.22.
Consider GUCAUCAAACUAGGUGCUGTT against Olfr584, for which the z-score is 5.09 (active).
In the case of GCAACAUGGCCCUUACCAUTT against Plcb2 it was -0.797; in that of GGAGGAGUUGCACCUCAUCTT against Pctk3, 0.655.
With “GGAAUACUUAUAGCUGACUTT against Rdhe2”, the z-score was 0.32.
The value for “GGACAAGUUUCAGUGACCCTT against Zdhhc9” was -0.268; that for GCAACAUUAGGAUUUAUAGTT against 1110032E23Rik was -0.366.
In the case of GCUAGAACAGCAAAAAAAATT against Scgb3a1 it was 0.00969; in that of GGGACCAAGCAGGUAAAAATT against Kif3a, 4.17 (active).
In the case of GGUCAUGGUCUGAGAUUCUTT against Txnl4 it was 0.353; in that of GGAAUGUUCUGUCGCUAUGTT against Nrp1, 0.0552; in that of GGUCCUCUAAAGAAUAAAGTT against Ela3b, 0.513 (active).
Consider GGAAAGUUGUAUUUGAUGUTT against Nudt7, for which the z-score is 0.299.
On to GGAGAUGGUUGGAUCAUUCTT against D10Ertd610e, for which the z-score is 0.642.
Consider GGUGUCCUUUCAAGUUGAUTT against C530005A01Rik, for which the z-score is -0.63.
On to GGCAAAAAAAACUGCUAUATT against Gpr128, for which the z-score is 0.0555 (active).
As for CCAUUCGGACCAAAGUGUATT against 4930563C04Rik, the z-score was -1.48.
In the case of CGAUGUUUUCAUGAACGACTT against 0610012D17Rik it was 0.421; in that of CCCACAGGGAUUUAUUUAUTT against Slc37a1, 1.36 (active); in that of CACUCUUGAUACAAAUGAGTT against Ifna6T, 0.264.
Turning to GGACCAACAUAACCUCUACTT against BC037432, the z-score is 0.0137.
Turning to “CCAACUGUAGAUGUAUAUATT against Pmp22”, the z-score was 0.0495.
In the case of GGUUGGCCAUAUAAAGAGATT against Smarca3 it was 0.771 (active); in that of GCAAGUAUUAAGUAUGACGTT against Vps13c, 0.194.
The value for GGUCACGUGCAGUUAUAUCTT against Rab32 was 0.0398.
In the case of CACUCAGCUCAAUGACCUGTT against Ifna14 it was -0.514.
Turning to GGUCUCAAUCAGAGUUACATT against D430030K24Rik, the z-score was 1.08 (active).
Consider “GGUCAUGGAAGAAGCAAAGTT against 5730555F13Rik”, for which the z-score is 2.7.
Take GCUUGCAUGUACAGACAUUTT against Olfr517: the z-score was 1.3.
Consider GGCUGUGAGAUAGAUCUAATT against E130112L23Rik, for which the z-score is -0.595.
On to CGAUGAGAUGCGUAUUGAGTT against Card11, for which the z-score is -0.977.
Turning to GCUGUUUUAUCUCCAAUGGTT against Araf1, the z-score is 1.6 (active).
As for GGCUGAACUCAAAAAGACGTT against Hand1, the z-score was 2.07.
